Compounds without any hit were thinned out: in the full panel of roughly 79,000, 15% have a hit. Unmarked numbers belong to inactive results. Activity calls are given as the source filed them. Rule as the data show it: active = growth inhibition above about 70%; inactive = the rest.
Experiments:
[1] = NCI Yeast Anticancer Drug Screen. Data for the rad50 strain (AID 155);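 also: 0% = growth of vehicle-only cultures of the same strain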; conditions: S. cerevisiae rad50 strain growth inhibition, hits give high values
Outline: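 Relative growth inhibition (compound vs vehicle) was measured in yeast with a defined repair-gene alteration.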

[2] = NCI Yeast Anticancer Drug Screen. Data for the mec2-1 strain (AID 157); conditions: S. cerevisiae mec2-1 strain, hits give high values
Outline: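 Compounds were applied to mec2-1 yeast cells. Their growth was then compared with that of vehicle-treated cultures to give growth inhibition.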

[3] = NCI Yeast Anticancer Drug Screen. Data for the sgs1 mgt1 strain (AID 161);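 also: 0% = growth of cultures given vehicle only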; conditions: S. cerevisiae sgs1 mgt1 strain, hits give high values
Outline: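 Compounds are added to genetically altered yeast, and growth is compared with cultures given vehicle alone to give percent inhibition.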

[4] = NCI Yeast Anticancer Drug Screen. Data for the cln2 rad14 strain (AID 165);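 also: 0% = growth equal to vehicle treated cultures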; conditions: S. cerevisiae cln2 rad14 strain, hits give high values
Outline: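 Strain: cln2 rad14 yeast, altered in cell cycle control and DNA damage repair. Read-out: growth inhibition vs vehicle.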

[5] = NCI Yeast Anticancer Drug Screen. Data for the bub3 strain (AID 167); conditions: S. cerevisiae bub3 mutant strain, hits give high values
Outline: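 Screening used yeast with an engineered genetic alteration affecting cell cycle control. Compound-exposed cultures were compared with vehicle cultures, and reduced growth was taken as inhibition.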

[6] = NCI Yeast Anticancer Drug Screen. Data for the mlh1 rad18 strain (AID 175); conditions: S. cerevisiae mlh1 rad18 strain growth inhibition, hits give high values
Outline: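 A repair-deficient yeast strain is exposed to test compound, and growth is scored relative to vehicle-treated controls.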

[7] = at 5.0 µM (retest, dose inferred, filed as 0.5)
[8] = at 50.0 µM (retest, dose inferred, filed as 5.0)

Compound	growth inhibition [1, 7]	growth inhibition [1, 8]	growth inhibition ([1]; at 50.0 µM)	growth inhibition [2, 7]	growth inhibition [2, 8]	growth inhibition ([2]; at 50.0 µM)	growth inhibition [3, 7]	growth inhibition [3, 8]	growth inhibition ([3]; at 50.0 µM)	growth inhibition [4, 7]	growth inhibition [4, 8]	growth inhibition ([4]; at 50.0 µM)	growth inhibition [5, 7]	growth inhibition [5, 8]	growth inhibition ([5]; at 50.0 µM)	growth inhibition [6, 7]	growth inhibition [6, 8]	growth inhibition ([6]; at 50.0 µM)
OC(c1ccccc1)(c1ccccc1)C(F)(Cl)Cl	1%	10%	52.2%	0%	58%	94.8% (active)	-4%	15%	64.4%	1%	17%	92.9% (active)	-14%	9%	98.5% (active)	-2%	37%	39.5%
O=c1ccn(C2OC(COC(c3ccccc3)(c3ccccc3)c3ccccc3)C(O)C2O)c(=O)[nH]1 (configuration not stated)	34%	98% (active)	90.8% (active)	27%	99% (active)	92.9% (active)	25%	99% (active)	93.3% (active)	30%	98% (active)	92.4% (active)	38%	98% (active)	91.8% (active)	31%	98% (active)	90.3% (active)
COc1ccc2c(C)cc(N/N=C(\C)c3ccccn3)nc2c1	2%	57%	99.5% (active)	-3%	51%	99.7% (active)	7%	42%	99.6% (active)	-6%	28%	99.5% (active)	0%	67%	99.7% (active)	-2%	57%	99.5% (active)
O=C(O)CSCc1cc2c3ccccc3sc2c2ccccc12	49%	99% (active)	97.9% (active)	29%	99% (active)	97.2% (active)	30%	98% (active)	93.2% (active)	52%	99% (active)	97.7% (active)	31%	99% (active)	96.8% (active)	35%	99% (active)	98.5% (active)
c1cc[c]([Sn]([S]c2cccc3cccnc23)([c]2ccccc2)[c]2ccccc2)cc1	100% (active)	98% (active)	96.3% (active)	100% (active)	100% (active)	98.7% (active)	100% (active)	99% (active)	96.9% (active)	99% (active)	99% (active)	94.2% (active)	99% (active)	99% (active)	99% (active)	100% (active)	99% (active)	98.1% (active)
O=C1C(Cl)=CC(=NCl)C=C1Cl	59%	83% (active)	89.1% (active)	53%	91% (active)	91% (active)	27%	98% (active)	91.9% (active)	47%	100% (active)	85% (active)	84% (active)	95% (active)	89.8% (active)	28%	86% (active)	89% (active)
[Cu+2].[NH-]c1ccccc1O.[NH-]c1ccccc1[OH2+]	7%	69%	50.6%	20%	80% (active)	46.6%	15%	67%	60.4%	11%	59%	35.8%	45%	67%	75.8% (active)	28%	82% (active)	75.6% (active)
Nc1ccc2nc(N)sc2c1	-5%	8%	20.1%	-6%	2%	-3.75%	0%	-47%	18.5%	0%	2%	42.9%	-2%	90% (active)	-15.2%	-4%	4%	-6.65%
O=C(O)C1CCc2ccc3ccccc3c2C1c1cccc2ccccc12 (configuration not stated)	42%	98% (active)	98.1% (active)	36%	98% (active)	98% (active)	32%	98% (active)	97.7% (active)	61%	98% (active)	97% (active)	40%	98% (active)	97% (active)	52%	98% (active)	98% (active)
CCOC(=O)/C(=N/NS(=O)(=O)c1c(C)cc(C)cc1C)c1ccco1	-2%	13%	64.6%	-2%	25%	45.5%	2%	41%	50.4%	0%	-4%	38.3%	1%	29%	79.8% (active)	4%	34%	80.7% (active)
C/C=C\c1cc2c(cc1CC#N)OCO2	8%	42%	-21.3%	5%	14%	20.1%	13%	51%	42.5%	12%	78% (active)	5.6%	1%	-2%	8.25%	17%	39%	25.6%
O=C1C(Cl)C(c2cc(Br)cc(Br)c2O)N1n1cnc2ccccc2c1=O (configuration not stated)	15%	96% (active)	89.8% (active)	35%	94% (active)	86.7% (active)	25%	98% (active)	94.5% (active)	-16%	87% (active)	59.2%	22%	98% (active)	93% (active)	20%	98% (active)	97.7% (active)
O=C(c1ccc(Oc2ccccc2)cc1)C(C(c1ccccc1)N1CCOCC1)N1CCOCC1 (configuration not stated)	-5%	35%	61.1%	12%	59%	62.9%	-9%	81% (active)	88.8% (active)	-3%	-1%	54.4%	0%	61%	73% (active)	20%	60%	75.4% (active)
O=S(NCc1ccccc1)c1ccccc1 (configuration not stated)	-2%	13%	25.6%	0%	8%	28.7%	-2%	-1%	43.3%	-3%	4%	39.4%	0%	10%	36.3%	-1%	15%	75.7% (active)
CC1(C)NNC(=S)NN1	2%	12%	5.95%	-3%	8%	15.4%	4%	14%	21.3%	12%	7%	9.75%	23%	5%	2.4%	20%	8%	41.8%
CCOC(=O)C1CCC(=O)O1 (configuration not stated)	-4%	43%	-14%	3%	87% (active)	7.85%	4%	78% (active)	2.4%	-23%	36%	16.6%	2%	93% (active)	10.8%	-1%	95% (active)	-1.15%
COC(=O)C1=Cc2cc3c(cc2[C@H](c2ccc4c(c2)OCO4)C1C(=O)OC)OCO3 (some centres not stated)	2%	26%	48.6%	-5%	20%	33.9%	3%	40%	47.5%	0%	40%	37%	26%	70% (active)	71.4% (active)	2%	23%	56.8%
NCCCCC(N)C(=O)Nc1ccc2ccccc2c1 (configuration not stated)	-1%	91% (active)	99% (active)	-41%	37%	99% (active)	0%	75% (active)	99.2% (active)	1%	24%	82.8% (active)	-9%	71% (active)	99.3% (active)	0%	83% (active)	99% (active)
CCC(=O)OC1CCC(C2CCCCC2)CC1 (configuration not stated)	3%	8%	-4.95%	1%	2%	-9.55%	2%	5%	16.7%	5%	7%	-21.2%	65%	70% (active)	61.1%	4%	10%	36.8%
